Experimental data published in PubChem BioAssay (Tox21).
“And” between values parts separate entries of the source, which are not always exact repeats. Equal values may be shown once. Results filed as inconclusive are left out. Where a call stands in place of a potency, no number is given. Some compounds were tested as several samples or in several runs, with calls that do not always agree. The source made the active and inactive calls. Calls come from the whole dose curve; as a rule, active = well fitted cell-killing curve with a large enough effect in the repeat runs; inconclusive = weak or mixed curves, or effect the other way; inactive = flat fitted curve, though single readings scatter.

Assay: qHTS assay to identify small molecule agonists of the TGF-beta/Smad signaling pathway - cell viability counter screen (AID 1346829); note: nearly all actives have a fitted effect of over 45% in size
Conditions: SBE-bla HEK293T viability, CellTiter-Glo luminescence, 5 h; series mostly up to 76.8 µM
Source text: National Center for Advancing Translational Sciences [NCATS]
NIH Chemical Genomics Center [NCGC]
U.S. Environmental Protection Agency [EPA]
National Institutes of Environmental Health Sciences [NIEHS]
National Toxicology Program [NTP]
U.S. Food and Drug Administration [FDA]
Transforming growth factor beta (TGF-beta) superfamily consists of a large number of structurally related dimeric proteins that act as hormones or local mediators in regulating a wide range of biological functions. This superfamily includes TGF-betas themselves, the bone morphogenetic proteins (BMPs) and the activins. These ligands induce oligomerization of serine/threonine receptor kinases and phosphorylate the cytoplasmic signaling molecules of Smad protein family. CellSensor SBE-bla HEK 293T cell line (Life Technologies, Carlsbad, CA), responsive to TGF-beta was used to screen Tox21 10K compound library for identification of agonists/antagonists of the Smad signaling pathway. This cell line contains a beta-lactamase reporter gene under control of the Smad binding element (SBE) stably integrated into HEK 293T cells. Also cytotoxicity of the compounds was tested in parallel by measuring the cell viability using CellTiter-Glo assay system in the same wells.
Tox21 Assay Protocol Summary:
SBE-bla HEK 293T cells were dispensed at 4,000/well in 6 uL of assay medium into black wall/clear-bottom 1536-well plates using a Multidrop Combi (ThermoFisher Scientific, Waltham, MA) dispenser. After the assay plates were incubated at 37 C and 5% CO2 for an overnight, 23 nL of compounds dissolved in DMSO, positive controls or DMSO only was transferred to the assay plate by a Pintool station (Kalypsys, San Diego, CA). The assay plates were incubated at 37 C and 5% CO2 for 5 hr. One uL of LiveBLAzer B/G FRET substrate (Life Technologies) was added using a Flying Reagent Dispenser (FRD, Aurora Discovery, San Diego, CA) and the plates were incubated at room temperature for 2 hr. Fluorescence intensity (405 nm excitation, 460 nm and 530 nm emissions) was measured using an Envision plate reader (PerkinElmer, Shelton, CT). For cytotoxicity read, 4 uL of CellTiter-Glo reagent (Promega Corporation, Madison, WI) was added to each well of the assay plates using FRD. After 30min incubation at room temperature, the luminescence intensity was measured using ViewLux plate reader (PerkinElmer).
Potency is the fitted concentration of half-maximal effect.

SMILES	Potency
O=C(O)C(Cl)Br (stereo not given)	inactive
COc1cc(CC(C)N)cc(OC)c1OC (stereo not given)	inactive
CCCC[N+](=O)[O-]	inactive
Cc1cccc2sc3nncn3c12	inactive
OCC(Cl)CCl (stereo not given)	inactive
CCSC(=O)Cl	inactive
Cc1ccc2cc(C)ccc2c1	inactive
CS(=O)(=O)c1ccc(C(=O)C2C(=O)CCCC2=O)c(Cl)c1COCC(F)(F)F	inactive
CNC(=O)NC(O)C(Cl)(Cl)Cl (stereo not given)	inactive
c1ccc2c(c1)CCNC2	inactive
CC[C@@H](CO)NC(=O)[C@@H]1C=C2c3cccc4[nH]cc(c34)C[C@H]2N(C)C1	inactive
O=C1CCCCC1Cl (stereo not given)	inactive
CCOC(=O)N(C)N=O	inactive
Oc1ccc(Cc2ccc(O)cc2)cc1	inactive
ClCCCCCCCl	inactive
N=C(N)[Se]	inactive
COP(=O)(O)OC	inactive
O=C(O)CBr	inactive
C1CN2CCC1CC2	inactive
CCCN1CCC[C@@H]2Cc3nc(N)ncc3C[C@H]21	inactive

SMILES	Potency
CC(O)CCl (stereo not given)	inactive
NC(=O)CS(=O)C(c1ccccc1)c1ccccc1 (stereo not given)	inactive
CCN(CC)C1CCCCC1	inactive
COc1ccc(C=O)cc1O	inactive
BrCc1ccc(Br)cc1	inactive
C=C1CC[C@@]2(O)[C@H]3Cc4ccc(O)c5c4[C@@]2(CCN3CC2CC2)[C@H]1O5	inactive
CCCCS(=O)(=O)Cl	inactive
C=CC1(C)OC(=O)N(c2cc(Cl)cc(Cl)c2)C1=O (stereo not given)	inactive
CCCC(C)(COC(N)=O)COC(N)=O	inactive
CCC(=O)OC1(c2ccccc2)CCN(C)CC1	inactive
Oc1ccc2c3c1O[C@H]1[C@@H](O)C=C[C@H]4[C@@H](C2)NCC[C@@]341	inactive
CCC(C)(C#N)N=NC(C)(C#N)CC (stereo not given)	inactive
CN(C)C(=O)Oc1cc(OC(=O)N(C)C)cc(C(O)CNC(C)(C)C)c1 (stereo not given)	inactive
O=C1C2CC=CCC2C(=O)N1SC(Cl)(Cl)Cl (stereo not given)	inactive and 48.2 µM (active)
CC[C@H](O)C(C[C@H](C)N(C)C)(c1ccccc1)c1ccccc1	inactive
ClCCCCl	inactive
CCOC(=O)COc1ccc(Cl)cc1Cl	inactive
N#CN	inactive
COc1cccc([C@@]2(O)CCCC[C@@H]2CN(C)C)c1	inactive
COc1cccc(C=O)c1	inactive
